Measurements reported in PubChem BioAssay AID1220 (Sanford-Burnham Center for Chemical Genomics, 2008).
Among all 190,000 compounds or so, about 1,300 (0.68%) were called active. No stated cut-off is given here; in the data, active means inhibition above about 50%; inactive means the rest. The entries come from a sample that favours actives as a whole.

target: Mannose-6-phosphate isomerase (Homo sapiens) (UniProt P34949); test: human PMI inhibitors, high substrate, primary screen, biochemical, fluorescence intensity, high mannose 6-phosphate (AID 1220); conditions: recombinant PMI enzyme, coupled fluorescence intensity; at 20 µM; stronger effect = higher value
Sequence (P34949 whole entry, looked up): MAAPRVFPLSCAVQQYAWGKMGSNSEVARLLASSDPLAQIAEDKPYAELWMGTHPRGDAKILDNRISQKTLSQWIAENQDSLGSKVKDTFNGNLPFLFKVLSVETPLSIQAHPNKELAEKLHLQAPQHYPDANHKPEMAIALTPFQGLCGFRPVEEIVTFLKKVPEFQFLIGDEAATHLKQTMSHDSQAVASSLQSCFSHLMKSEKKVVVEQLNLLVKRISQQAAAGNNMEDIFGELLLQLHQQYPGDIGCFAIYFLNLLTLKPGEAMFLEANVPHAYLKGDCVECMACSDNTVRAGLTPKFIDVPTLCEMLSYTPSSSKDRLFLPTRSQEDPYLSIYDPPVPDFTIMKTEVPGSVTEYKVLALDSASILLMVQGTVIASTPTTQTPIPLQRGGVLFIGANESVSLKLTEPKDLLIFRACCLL

SMILES	inhibition
COCc1cc(CN2CCN(C)CC2)c(O)c2ncccc12	37.9% (inactive)
Cc1ccc(-c2nc(N)sc2-c2ccc(C)cc2)cc1	13.6% (inactive)
COc1ccccc1-n1c(N)c(C(=O)NCC2CCCO2)c2nc3ccccc3nc21 (stereo not drawn)	-18.2% (inactive)
CC1CC2(CCCCC2)Nc2c1ccc1ccccc21 (stereo not drawn)	-36.7% (inactive)
CN(C)C=C1C(=O)c2ccccc2C1=O	0.8% (inactive)
Oc1ccc2ccccc2c1CN1CCN(c2ccccc2F)CC1	29.8% (inactive)
CCc1ccc(NC(=S)Nc2cccc3cnccc23)cc1	51.5% (active)
Cc1ccnc(N2C3CCC2CC(O)(c2ccccc2)C3)n1 (stereo not drawn)	-10.5% (inactive)
CCOC(=O)C(NC(=O)NC1CCCCC1)(c1ccccc1)C(F)(F)F (stereo not drawn)	-5.1% (inactive)
O=C1C(=Cc2ccco2)C(=O)c2ccccc21	-11.7% (inactive)
CC(/C=C/c1ccccc1)=N/NC(=O)CCC(=O)Nc1ccccc1C	-55.7% (inactive)
CCOc1ccc(NC(=S)N(CCN2CCOCC2)Cc2cc3cc4c(cc3[nH]c2=O)OCCO4)cc1	24.8% (inactive)
Nc1cc(N)c(OCC(F)(F)F)cc1OCC(F)(F)F	55.8% (active)
Cc1nc(NCC2CC2)c2nnn(Cc3ccccc3)c2n1	59.2% (active)
COc1cc(CC(=O)OCC(=O)Nc2ccc([N+](=O)[O-])cc2)cc(OC)c1OC	5.9% (inactive)
CCOC(=O)c1c(NC(=O)CN2CCCc3ccccc32)sc(C)c1CC	7.2% (inactive)
COCCn1c(C)cc(C(=O)COc2ccc(C)nc2[N+](=O)[O-])c1C	51.6% (active)
CCN(CC(=O)Nc1ccc2c(c1)OCCO2)CC(=O)Nc1ccc2c(c1)OCO2	5.7% (inactive)
CCn1c(SCC(=O)N2CCN(S(=O)(=O)c3ccccc3)CC2)nnc1-c1cccs1	-3.1% (inactive)
O=C(CCNc1cc(Cl)cc(Cl)c1)c1cccs1	7.8% (inactive)
Cc1[nH]c2ccccc2c1/C=N/n1cnnc1	-4.2% (inactive)
O=C(COc1ncnc2cc([N+](=O)[O-])ccc12)N(CCc1ccccc1)Cc1ccccc1	16.7% (inactive)
Cc1cc2nc3c(=O)[nH]c(=O)[nH]c3nc2c([N+](=O)[O-])c1N	53.3% (active)
Cc1cnc(C(=O)OCC(=O)N2CCN(C(=O)c3ccco3)CC2)cn1	6.1% (inactive)
O=C(CCc1ccccc1)Nc1ccc(N2CCCCC2)cc1	3.5% (inactive)
O=C(Nc1cccc(N=Cc2cc(Cl)cc(Br)c2O)c1)c1ccco1	44.4% (inactive)

SMILES	inhibition
CC1CC(C)CN(CCCNC(=O)c2csc3c2CCCC3)C1 (stereo not drawn)	8.3% (inactive)
O=c1cc(CO)oc(C(Nc2cccc(C(F)(F)F)c2)c2ccccn2)c1O (stereo not drawn)	43.6% (inactive)
CCn1cc(Cl)c(C(=O)Nc2nc3ccccc3n2CCN2CCCCC2)n1	-2.9% (inactive)
COc1ccc(CC(NC(C)=O)C(=O)NC2CCN(S(=O)(=O)c3ccccc3)CC2)cc1OC (stereo not drawn)	4.4% (inactive)
CCCSc1cc(=O)n(-c2ccc(F)cc2)nc1C(=O)OCC	-6% (inactive)
COc1ccc2c(C)c(Cc3ccccc3)c(=O)oc2c1OC	0.1% (inactive)
O=c1c2ccccc2sn1-c1ccc(S(=O)(=O)N2CCCC2)cc1	5% (inactive)
O=C(/C=C/c1ccc(Cl)cc1Cl)N1CCc2ccccc21	-2.2% (inactive)
COc1cc(/C=N/NC(=O)CN2CCOCC2)ccc1OCc1ccccc1	-5.3% (inactive)
CCOC(=O)C1=C(c2ccccc2)Nc2ncnn2C1c1cc(OC)ccc1OC (stereo not drawn)	7.8% (inactive)
O=C(CCN1C(=O)c2cccnc2C1=O)NC1CCCCCC1	9.7% (inactive)
COCc1c(C(=O)N/N=C(/C)c2ccccc2)nnn1-c1nonc1N	6.3% (inactive)
COc1ccc(N2C(=O)CC(n3c(CCCCO)nc4ccccc43)C2=O)cc1 (stereo not drawn)	-9.5% (inactive)
COc1cc(SC)ccc1C(=O)Nc1ccc(Cl)cn1	2.4% (inactive)
N#Cc1ccc(OCC(=O)NCC2(N3CCCCC3)CCCCC2)cc1	-10.6% (inactive)
CC(CNc1ccccc1O)C(=O)O (stereo not drawn)	64.7% (active)
Cn1c(CN2CCCC2)nc2cc(NC(=O)c3cccs3)ccc21	-21.8% (inactive)
COC(=O)c1nc2nc(C)cc(=O)n2[nH]1	3.3% (inactive)
O=C(Nc1ccc(F)cc1)N1CCOCC1	1.9% (inactive)
CC1CCCCN1C(=O)CSc1nnc(-c2c[nH]c3ccccc23)o1 (stereo not drawn)	-3.8% (inactive)
COc1ccc(-c2noc(-c3cccnc3)n2)cc1OC	-11.6% (inactive)
CC(=O)c1ccc(Oc2nc(-c3cccnc3)nc3ccccc23)cc1	-4.3% (inactive)
Cc1cc(C)c2c(N)c(C(=O)NNC(=O)c3ccccc3)sc2n1	2.3% (inactive)
CC1(C)Oc2ccc(C(=O)N3CCCCC3)cc2N(CC(=O)NCc2ccccc2)C1=O	107% (active)
Cc1cc(NC(=O)COC(=O)CCCOc2ccc(Cl)cc2C)no1	4.5% (inactive)
Cc1ccc(S(=O)OCC(=O)Nc2cc(Cl)ccc2N2CCOCC2)cc1 (stereo not drawn)	52% (active)

SMILES	inhibition
COc1ccc(OC)c(NC(=O)NC2(C(F)(F)F)Oc3ccccc3O2)c1	58% (active)
C#CCOCCOCCOCCNc1nc(N2CCN(C(=O)[C@H](CCC(=O)O)n3cc(C(N)Cc4ccc(O)cc4)nn3)CC2)nc(N2CCN(C(=O)[C@H](CCC(=O)O)n3cc(C(N)[C@H](C)CC)nn3)CC2)n1 (stereo partly drawn)	-33.1% (inactive)
O=C(Cn1cnc2c(nnn2Cc2ccc(F)cc2)c1=O)NCc1ccc(F)cc1	-6.8% (inactive)
Cc1ccc2c(c1)NC(=O)C(CC(=O)NCCCN1CCN(c3cc(C)ccc3C)CC1)O2 (stereo not drawn)	9.9% (inactive)
Cc1ccc(CC(=O)Nc2cccnc2)cc1	10.1% (inactive)
Cc1oc(/N=C/c2ccc(O)cc2O)c(C#N)c1C	8.5% (inactive)
CCOC(=O)c1c(OCC)[nH]c2ccc(O)cc12	-2.7% (inactive)
NNC(=O)c1cc2c(s1)CCCCCC2	-2.3% (inactive)
Cc1ccc(/C=C/C(=O)Nc2ccc(N(C)C)cc2)o1	27.9% (inactive)
CC(C)N(C(=O)CSc1nnc(CNc2ccc(F)cc2)o1)C(C)C	17% (inactive)
COP(=O)(OC)c1nc(-c2ccccc2)oc1N1CCOCC1	-10.4% (inactive)
COc1ccc(OC)c(S(=O)(=O)Nc2ccccc2C)c1	10.8% (inactive)
COCCn1c(N)c(C(=O)NCc2cccs2)c2nc3ccccc3nc21	62.5% (active)
CN(Cc1cc(=O)n2ccsc2n1)c1ccccc1	-17.6% (inactive)
O=C(c1ccc(S(=O)(=O)c2ccccc2)cc1)N1CCc2ccccc2C1	60.2% (active)
Oc1ccc(Cl)cc1N=Cc1sc2ccccc2c1Cl	55.5% (active)
COc1cc(/C=C(\C#N)c2nc3ccccc3[nH]2)cc(Br)c1OCc1ccccc1	-16.7% (inactive)
CC(=O)Nc1ccc(S(=O)(=O)Nc2nc3ccccc3nc2N2CCCCCC2)cc1	2.2% (inactive)
COc1ccc(CC(=O)NCc2n[nH]c(=S)n2-c2ccccc2)cc1	-0.6% (inactive)
CCCc1nc2c(sc3nc4c(cc32)COC(C)(C)C4)c(=O)n1CCN(C)C	50.8% (active)
O=C1CCC(C(=O)OC(C(=O)c2c[nH]c3ccccc23)c2ccccc2)=NN1 (stereo not drawn)	-1.8% (inactive)
Cc1ccc(OCC(=O)NCc2ccco2)c([N+](=O)[O-])n1	1.9% (inactive)
Cc1ccc(C(C)C)c(OC(=O)/C=C/c2ccccc2)c1	6.5% (inactive)
Cc1cc(N)ccc1N1CCCC1	25.9% (inactive)
Cc1ccc2nsnc2c1S(=O)(=O)Nc1cccc2nsnc12	50.1% (active)
Cc1ccc(C2C(C#N)=C(N)N(c3cccnc3)C3=C2C(=O)CCC3)s1 (stereo not drawn)	56.7% (active)

SMILES	inhibition
CC1Cc2ccccc2N1c1ncnc2c1nnn2Cc1ccccc1Cl (stereo not drawn)	-1.3% (inactive)
COc1ccccc1N/C=C1/Sc2cc(Cl)ccc2NC1=O	3% (inactive)
N#CC(=C=[N-])c1nc2ccccc2nc1-[n+]1ccccc1	1.9% (inactive)
Cc1[nH][nH]c(=O)c1C(c1c(C)[nH][nH]c1=O)c1cn(Cc2ccc(F)cc2)c2ccccc12	57.2% (active)
CCc1nnc(NC(=O)CSc2nnc(COc3ccc(C)cc3)n2-c2ccccc2)s1	8% (inactive)
O=C(c1cccc(F)c1F)N1CCCC1	-8.2% (inactive)
Cc1cc(N/N=C/c2ccc(O)c(C)c2O)nc(-c2ccccc2O)n1	33.4% (inactive)
CC1CCCN(C(=S)SCC(=O)O)C1 (stereo not drawn)	0.2% (inactive)
CCCc1nc(SCC(=O)c2ccc(OC)cc2)c2c(=O)n(C)c(=O)n(C)c2n1	-2.5% (inactive)
Nc1ccccc1C(=O)N(Cc1ccccc1)Cc1ccccc1	-1.7% (inactive)
O=C(CSc1nnc(-c2cccs2)n1-c1ccccc1)c1ccc2c(c1)OCCO2	6.2% (inactive)
Cc1ccc(N2CCN(C(=S)c3ccc(-c4cccc([N+](=O)[O-])c4)o3)CC2)cc1	26.5% (inactive)
CC(C)(C)NC(=O)NC(=O)CN1CCN(c2ccc(O)cc2)CC1	62.6% (active)
CN1CCN(C2=CC3=CC(=C(C#N)C#N)CCC3CC2)CC1 (stereo not drawn)	61.8% (active)
CCc1nn(CC(=O)Nc2ccc(Br)c(C)c2)c(=N)s1	-9.2% (inactive)
CC(C)/C=C1\CCCCC1N(C)C(=O)NC(C)C (stereo not drawn)	2.9% (inactive)
O=C(NC(c1ccccc1)c1ccccc1)C1(c2cccs2)CCOCC1	-1.3% (inactive)
Cc1ccc(NC(=O)CCNC(=O)c2ccco2)cc1F	-1.2% (inactive)
CC(C)OC(=O)CN1C(=O)S/C(=C/c2ccc(N3CCCCC3)o2)C1=O	25% (inactive)
O=c1[nH]cnc2c([N+](=O)[O-])cccc12	-12.2% (inactive)
COCCNC(=O)C1=NOC(Cn2cc(C#N)c(=O)n(C)c2=O)C1 (stereo not drawn)	5.3% (inactive)
C=CCOc1cccc(/C=C2\C(=O)N(Cc3ccc(C)cc3)C(C)=C2C(=O)OC)c1	10.8% (inactive)
Clc1cccc(-c2ccc(C=Nc3ccc(N4CCOCC4)cc3)o2)c1	33.8% (inactive)
Cc1ccccc1NC(=O)c1c2c(nc3ccccc13)CCC2	-4.6% (inactive)
CC(C)N(C(=O)Cn1cc(SCC(N)=O)c2ccccc21)C(C)C	-4.4% (inactive)
